Source: PubChem
D1 potentiator = enhances dopamine response at the human D1 receptor. HEK293 TREx D1 cells, calcium flux, dopamine EC20 potentiation. potentiation, % at 10 µM. 0.036% of 360,000 active. AID 504651; in the data active means potentiation above about 30%; further: 0% is about no effect
D1 antag = antagonists of human D1 dopamine receptor. P21728. HEK293 TREx D1 cells, calcium flux, dopamine EC80; active compounds read low. activity change, negative = inhibition, % at 10 µM. 3.2% of 360,000 active. AID 504652; in the data active means activity change below about -30%; further: on the % scale 0 is the no-effect control and ±100 the full control effect
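Antagonism measured as reduced calcium response to an EC80 dopamine addition following 180 s compound pre-read; cells were inducible HEK293 Trex D1 plated overnight at 30 C, read kinetically at 1 cycle/sec.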
D1 agonist = human D1 receptor agonism; 1% of 360,000 active; HEK293 T-REx D1 cells, calcium flux, agonist mode; activation, % at 2 µM; P21728; in the data active means activation above about 30%; further: 0% is about no effect
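Agonism was scored from calcium flux recorded over 180 s (1 read/s) after pintool compound addition, following a 10-cycle baseline. Cells were inducible force-coupled HEK293 TREx D1, plated overnight at 30 C and loaded with no-wash calcium dye.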
TRPV1 potentiator = potentiators of human vanilloid receptor 1 (TRPV1) | Q8NER1 | TRPV1-expressing cells, Fluo-8 calcium influx, capsaicin EC20 potentiation | potentiation, % at 8.33 µM | 0.02% of 320,000 active | AID 540277; in the data active means potentiation above about 80%; inconclusive means between about 30% and that limit; further: 0% is about no effect
Target sequence (Q8NER1 whole entry, looked up): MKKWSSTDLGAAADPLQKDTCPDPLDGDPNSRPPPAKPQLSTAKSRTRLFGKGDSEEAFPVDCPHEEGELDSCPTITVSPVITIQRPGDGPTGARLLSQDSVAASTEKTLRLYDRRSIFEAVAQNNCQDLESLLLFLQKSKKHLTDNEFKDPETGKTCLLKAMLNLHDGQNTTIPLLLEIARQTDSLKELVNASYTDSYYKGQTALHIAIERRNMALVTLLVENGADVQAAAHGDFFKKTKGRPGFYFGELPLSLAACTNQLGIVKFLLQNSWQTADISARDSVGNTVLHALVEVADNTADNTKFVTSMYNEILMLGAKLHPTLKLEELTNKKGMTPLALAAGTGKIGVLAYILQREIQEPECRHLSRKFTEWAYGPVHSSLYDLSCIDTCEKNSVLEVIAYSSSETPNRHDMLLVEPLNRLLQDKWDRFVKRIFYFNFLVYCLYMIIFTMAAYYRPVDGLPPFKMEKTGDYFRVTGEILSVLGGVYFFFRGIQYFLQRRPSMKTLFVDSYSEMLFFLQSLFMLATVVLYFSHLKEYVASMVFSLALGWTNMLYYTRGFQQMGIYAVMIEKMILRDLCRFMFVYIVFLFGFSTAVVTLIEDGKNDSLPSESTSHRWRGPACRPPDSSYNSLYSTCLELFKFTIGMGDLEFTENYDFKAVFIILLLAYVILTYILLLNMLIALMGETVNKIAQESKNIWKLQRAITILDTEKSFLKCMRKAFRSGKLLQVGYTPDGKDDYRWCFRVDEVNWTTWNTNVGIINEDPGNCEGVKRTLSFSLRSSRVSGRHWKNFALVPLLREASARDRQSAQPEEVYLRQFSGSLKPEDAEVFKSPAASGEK
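Cells expressing TRPV1 were dye-loaded with Fluo-8 and read kinetically: 10 s baseline, 3 min after compound (agonist portion), then 2 min after EC20 capsaicin (allosteric enhancer portion). Calcium-bound dye fluorescence at 480/520 nm.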
TRPV1 agonist = agonists of human vanilloid receptor 1 (TRPV1); activation, % at 8.33 µM; 0.19% of 320,000 active; TRPV1-expressing cells, Fluo-8 calcium influx, agonist mode; AID 540275; in the data active means activation above about 80%; inconclusive means between about 30% and that limit; further: 0% is about no effect
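Cells expressing TRPV1 were dye-loaded with Fluo-8 and read kinetically: 10 s baseline, 3 min after compound (agonist portion), then 2 min after EC20 capsaicin (allosteric enhancer portion). Calcium-bound dye fluorescence at 480/520 nm.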
The depositor's hits bear a star; ? = inconclusive; · = no result given; ! = not active in a repeat. Compounds with a hit are over-represented: about 4.2% of the library has one in this group of screens.

SMILES	D1 potentiator	D1 antag	D1 agonist	TRPV1 potentiator	TRPV1 agonist
CN(C)CCN(Cc1ccccc1)c1ccnc(N(C)C)c1C#N	0	-10	2	-2	7
O=C(CSc1nncn2c1cc1sccc12)Nc1ccc(Br)cc1F	-2	-6	2	·	·
Oc1ccc(Nc2nc(N3CCCC3)c3ccccc3n2)cc1	-10	-40*	1	-4	0
CCCCN(C)CCCNC(=O)c1ccc2nc(N3CCCCC3)sc2c1	-2	12	0	·	·
CCCCn1c(=O)[nH]c(=O)c2c1ncn2Cc1ccco1	-1	-5	1	4	1
CCOC(=O)c1sc2nc(CSc3ccccc3)nc(NCCN(C)C)c2c1C	-10	-20	50*	7	1
Cc1ccc2sc(N(CCCN(C)C)C(=O)CN3C(=O)c4ccccc4C3=O)nc2c1C	-2	-24	46*	-1	4
COc1ccccc1NC(=O)/C(C#N)=C/c1cccnc1	-6	-31*	-1	-22	0
COc1cc(NC(=O)Cn2ccn(Cc3ccccc3OC)c(=O)c2=O)cc(OC)c1	-2	-17	1	·	·
Cc1cccc(CN2CCc3c([nH]c4ccccc34)C2)c1	0	2	4	-3	13
Cc1ccc(CCNC(=O)c2ccc(CNS(=O)(=O)c3ccc(F)cc3)cc2)cc1	5	-12	1	·	·
COc1ccc(-c2noc(-c3cc(C(C)C)[nH]n3)n2)cc1	3	9	0	·	·
NC(=O)c1ccc([N+](=O)[O-])cc1SCc1ccccc1	2	2	2	4	0
O=C1/C(=C/c2ccc([N+](=O)[O-])cc2)Oc2cc(O)ccc21	-4	-7	16	-8	2
CC(Oc1ccc(Cl)cc1Cl)C(=O)NNC(=O)C(=O)N1CCCCC1 (stereo not given)	-1	-86*	1	-5	1
COc1ccc(C2=C/C(=C\c3ccc(OC(C)=O)cc3)C(=O)O2)cc1	-4	-1	16	8	0
CCc1ccc2oc(C(=O)Nc3cc(Cl)ccc3OC)cc(=O)c2c1	-1	-48*	1	·	·
CC(NC(=O)Nc1ccc(F)cc1F)c1ccncc1 (stereo not given)	5	3	-1	-6	2
CCn1cc(Cl)c(C(=O)Nc2cccc(C(F)(F)F)c2)n1	0	-36*	1	-3	-11
O=C(Nc1ccncc1)c1ccc(Cl)c(S(=O)(=O)N2CCCCC2)c1	-8	-39*	18	5	-6
COc1ccccc1Cn1ccn(Cc2c(F)cccc2Cl)c(=O)c1=O	-1	5	1	·	·
CCC(C)[C@H](N)c1nnc(SCc2ccc(Cl)c(Cl)c2)o1 (stereo not given in full)	-3	1	54*	·	·
CC(=O)OCc1ccccc1Sc1ccccc1C(=O)NCc1ccccc1	11	-45*	3	2	-1
COc1ccc(N2C(=O)C(CC(=O)Nc3ccc(F)cc3)N(CCC3=CCCCC3)C2=O)cc1 (stereo not given)	-3	-17	3	·	·
COCCN(C(=O)c1cccc(-n2cnnn2)c1)c1c(N)n(CC(C)C)c(=O)[nH]c1=O	-6	-40*	-1	7	1
SMILES	D1 potentiator	D1 antag	D1 agonist	TRPV1 potentiator	TRPV1 agonist
O=C(CSc1ncc(S(=O)(=O)c2ccc(Cl)cc2)c(=O)[nH]1)Nc1cccc(C(F)(F)F)c1	4	-32*	0	·	·
COc1ncnc(OC)c1S(=O)(=O)Nc1ccc(C(F)(F)F)cc1	-7	-31*	0	7	-2
Cc1cc(C)c(OCCN(C)C)c(Cl)c1	0	-38*	0	5	3
CCOC(=O)c1ccc(NC(=O)c2oc(=O)c3ccccc3c2-c2ccccc2)cc1	0	-48*	5	·	·
C=CCn1c(SCc2ccc(C#N)cc2)nnc1-c1cccc(Cl)c1	-3	-39*	-4	7	5
Cc1noc(/C=C/c2cccs2)c1S(=O)(=O)N1CCC(C(=O)Nc2ccc(F)c(Cl)c2)CC1	2	-19	6	·	·
Cc1c(Cl)cccc1N1C(=O)c2ccccc2C1=O	-1	-19	1	-2	5
CC(=O)c1cccc(NC(=O)COc2nsnc2N2CCOCC2)c1	-5	-35*	6	3	5
COc1cc(NC(=O)CSc2ccc(-c3sc(-c4ccccc4)nc3C)nn2)cc(OC)c1	-4	19	9	·	·
O=C(Nc1nnc(S(=O)(=O)N2CCCCCC2)s1)c1ccccc1Cl	-7	-41*!	8	-11	2
O=S(=O)(c1ccc(SCCOc2ccccc2Cl)nc1)N1CCCC1	·	10	38*	6	10
CCN(CC)c1ccc(NC(=O)c2cnccn2)cc1S(=O)(=O)Nc1ccc(OC)cc1	-2	4	0	20	85*
COc1ccccc1CN1CCC(CNS(=O)(=O)c2cc(-c3cc(C)no3)ccc2C)CC1	-7	-10	40*	-4	7
COC(=O)c1[nH]c2ccc(Br)cc2c1NC(=O)CN1CCCCC1CCO (stereo not given)	-4	-41*	1	2	-1
CCC(=O)N1CCc2cc(CNC(=O)c3cccc(N(C)C)c3)ccc21	-1	-8	-1	·	·
Cc1nc(COc2ccc(C(=O)NCc3ccccc3CN3CCCCC3)cc2)cs1	4	-64*	34*	15	-10
COc1cccc2c1cc1c(=O)n(CC(=O)NCc3ccc(C)o3)nc(C)n12	-3	4	0	·	·
Cn1c2cc(Br)sc2c2cnn(Cc3ccccc3F)c(=O)c21	8	3	0	·	·
CCn1nc(C)c(CN2CCC(C(=O)Nc3cccc(-c4cccc(F)c4)c3)CC2)c1C	-4	-20	37*	28	14
O=C(Cn1c(=O)n(-c2ccccc2)c(=O)c2sc3ccccc3c21)N1CCCC1	3	10	-1	·	·
COc1ccc(CNc2ncc(-c3ccc(F)cc3)n2C)cc1OC	-10	-41*	3	1	0
Cc1ccc(S(=O)(=O)N2CCOCC2)cc1C(=O)NC(=S)N1CC(C)OC(C)C1 (stereo not given)	0	-35*	0	-3	3
O=C(COC(=O)c1cccc(S(=O)(=O)N2CCN(c3ccc(F)cc3)CC2)c1)NCC1CCCO1 (stereo not given)	-8	-5	8	-15	12
C=CCNC(=O)COC(=O)c1ccc(Sc2nncn2C)c([N+](=O)[O-])c1	2	-32*	0	-1	0
O=C(NCc1ccccc1Cl)C(=O)NCC(c1cccs1)S(=O)(=O)c1cccs1 (stereo not given)	-1	·	9	·	·
COc1ccc(OC)c(CCNc2ncnc3onc(-c4ccc(Cl)cc4)c23)c1	0	-3	11	·	·
Cc1cccc(N2CCN(CCCNc3ncnc4onc(-c5ccc(Cl)cc5)c34)CC2C)c1 (stereo not given)	1	2	-1	·	·
